From PubChem BioAssay (NCI)
The panel holds about 83,000 compounds, 20% with a hit somewhere; the sample as a whole holds those more often.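 The endpoint reported here, percent growth, reads 100 for growth as untreated, 0 for no net growth and -100 for all cells dead.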 Activity calls are given as the source filed them. Rule for the calls: active = growth percent below 10; inactive = the rest.

Tests used:
Assay in all cases: NCI-60 one-dose screen, 48 h (100 = growth as untreated, 0 = no growth, -100 = all killed)
Details in all cases: 10 µM unless noted
[1] = tested on: DU-145 prostate
[2] = tested on: K-562 leukemia
[3] = tested on: MALME-3M melanoma
[4] = tested on: MDA-MB-231 breast
[5] = tested on: RXF 393 renal
[6] = tested on: SF-268 CNS
[7] = tested on: SF-295 CNS
[8] = tested on: SF-539 CNS
[9] = tested on: UACC-257 melanoma
[10] = tested on: M14 melanoma

Measured: growth

NS(=O)(=O)c1ccc(Nc2nc(N/N=C/CCc3ccccc3)nc(Nc3ccccc3)n2)cc1
inactive: [1] 109% | [2] 96.7% | [3] 113% | [4] 97.5% | [5] 96% | [6] 107% | [7] 106% | [8] 98.3% | [9] 112%

O=C(Nc1ccc(F)c(F)c1)c1cc(-c2ccc(F)cc2F)ccc1O
inactive: [1] 18.5% | [2] 12.2% | [6] 16.3% | [8] 12.5%
active: [3] -13.9% | [4] 4.13% | [5] -28.1% | [7] -23.4% | [9] -9.01%

C#Cc1nc(C(C)=O)cs1
inactive: [1] 109% | [2] 90.6% | [3] 105% | [4] 103% | [5] 95.6% | [6] 105% | [7] 106% | [8] 99.1% | [9] 107%

CS(=O)(=O)c1ccc(-c2nn(-c3ccccc3)cc2/C=N/NC(=O)c2nc(N)n[nH]2)cc1
inactive: [1] 90% | [2] 59.4% | [3] 90% | [4] 98.4% | [5] 117% | [6] 103% | [7] 103% | [8] 99.3% | [9] 98.3%

NS(=O)(=O)c1ccc(Nc2nc(Nc3ccccc3)nc3nnc(SCC(=O)NC4CCCCC4)n23)cc1
inactive: [1] 106% | [2] 94.1% | [3] 101% | [4] 95% | [5] 126% | [6] 106% | [7] 105% | [8] 96.1% | [9] 104%

N=c1c2cc(-c3ccccc3)oc2ncn1/N=C/c1ccc(Br)cc1
inactive: [1] 50.9% | [2] 80% | [3] 16.3% | [4] 93.4% | [5] 86.6% | [6] 68.9% | [7] 84.2% | [8] 74.2% | [9] 89.8%

CC(=O)c1nnn(-c2c(C(=O)n3nc(C)cc3C)sc(=S)n2-c2ccccc2)c1C
inactive: [1] 109% | [2] 102% | [3] 67.7% | [4] 89.2% | [5] 103% | [6] 106% | [7] 109% | [8] 96.6% | [9] 101%

NS(=O)(=O)c1ccc(-n2cc(CN3CCCCC3)nn2)cc1
inactive: [1] 108% | [2] 94.9% | [3] 105% | [4] 105% | [5] 106% | [6] 102% | [7] 102% | [8] 102% | [9] 101%

O=C1CC(=O)N2CSCN(C(c3ccccc3)c3nc4ncncc4[nH]3)C2=N1 (stereo not given)
inactive: [1] 110% | [2] 102% | [3] 80.5% | [4] 101% | [5] 105% | [6] 103% | [7] 99.1% | [8] 99.1% | [9] 108%

COc1ccc(S(=O)(=O)NCCCNc2nccc(-c3[nH]c(-c4ccccc4)nc3-c3ccc(Cl)c(O)c3)n2)cc1
inactive: [1] 89.3% | [2] 55.2% | [4] 61.4% | [5] 140% | [6] 92% | [7] 96.4% | [8] 101% | [9] 23.6%
active: [3] -7%

CCN1CCN(Cc2ccc(C(=O)Nc3ccc(C)c(Oc4ccc(-c5[nH]nc6ncnc(N)c56)cc4)c3)cc2C(F)(F)F)CC1
inactive: [1] 98.6% | [3] 22.8% | [4] 82.7% | [5] 44.3% | [6] 90.5% | [7] 78.8% | [8] 55.6% | [9] 71.9%
active: [2] 3.44%

Cc1ccc(-n2c(/C=C3\C(=O)Nc4ccccc43)ccc2CO)cc1
inactive: [1] 92.2% | [2] 19.2% | [3] 44% | [4] 64% | [5] 66.1% | [6] 89.5% | [7] 69.8% | [8] 68.7% | [9] 85.8%

CC1=NC2=NN3C(=NN2C(c2ccccc2)=C1)N=NC(c1ccc(Br)cc1)=C3c1ccc(Br)cc1
inactive: [1] 112% | [2] 96.9% | [3] 53.6% | [4] 95.7% | [5] 138% | [6] 102% | [7] 106% | [8] 97.2% | [9] 109%

COC(=O)C(Cc1ccccc1)Nc1nc(NC(Cc2ccccc2)C(=O)OC)nc(N2CCOCC2)n1 (stereo not given)
inactive: [1] 112% | [2] 91.6% | [3] 105% | [4] 103% | [5] 113% | [6] 103% | [7] 108% | [8] 98% | [9] 103%

O=S(=O)(NCCNc1nccc(-n2cnc3ccccc32)n1)c1ccc(Br)cc1
inactive: [1] 99.9% | [2] 88.4% | [3] 103% | [4] 88.2% | [5] 101% | [6] 91.2% | [7] 96.5% | [8] 96.2% | [9] 109%

Cc1ccc(-n2cc(/C=N/NC(=O)c3nc(N)n[nH]3)c(-c3ccc(S(C)(=O)=O)cc3)n2)cc1
inactive: [1] 100% | [2] 52.7% | [3] 85.3% | [4] 96% | [5] 117% | [6] 99.4% | [7] 104% | [8] 99.7% | [9] 99.3%

O=C1CCCc2nc(Nc3ccc(S(=O)(=O)Nc4ccc([N+](=O)[O-])cc4)cc3)ncc21
inactive: [1] 105% | [2] 92.2% | [3] 107% | [4] 99.6% | [5] 103% | [6] 96.2% | [7] 101% | [8] 92.8% | [9] 102%

Nc1cc(F)ccc1NC(=O)c1ccc(NC(=O)C/C=C/c2cccnc2)cc1
inactive: [1] 23.7% | [2] 26% | [3] 47.6% | [4] 57.2% | [5] 87.1% | [6] 53.7% | [7] 41.6% | [8] 11.9% | [9] 55.8%

O=C(CSc1nnc(-c2ccc(Cl)cc2)n1-c1ccccc1)Nc1ccc(Br)cc1
inactive: [1] 41.2% | [2] 40.5% | [6] 42.2% | [9] 50.3%
active: [3] -3.16% | [4] -29.8% | [5] -31.6% | [7] -34.3% | [8] -66.7%

C/C(=N\O)[C@H]1C[C@]23CC[C@]4(C)[C@H](CC[C@@H]5[C@@]6(C)CC/C(=N/O)C(C)(C)[C@@H]6CC[C@]54C)[C@H]2[C@H](C)C1(C)OC3
inactive: [1] 94.4% | [2] 101% | [3] 106% | [4] 99% | [5] 58.1% | [6] 89.4% | [7] 101% | [8] 103% | [9] 110% | [10] 105%

Nc1nc(-c2cccc([N+](=O)[O-])c2)c(N=Nc2ccccc2)s1
active: [5] -16.3%
inactive: [1] 69.5% | [2] 32.8% | [3] 103% | [4] 62% | [6] 66.4% | [7] 63% | [8] 71.6% | [9] 93.4% | [10] 57.7%

Cc1ccc(NC(=O)N[C@@H](Cc2cc(F)cc(F)c2)C(=O)NC2C(=O)N3C[C@H](O)C[C@H]3C(=O)N3CCCC[C@H]3C(=O)N[C@@H](CO)C(=O)N3C[C@H](C)C[C@H]3C(=O)O[C@H]2C)c(F)c1 (stereo not given in full)
inactive: [1] 37.7% | [2] 27.9% | [3] 50.7% | [4] 38.8% | [5] 100% | [6] 35.5% | [7] 78.7% | [8] 43.5% | [9] 25.4% | [10] 58.4%

Cn1cc(CNc2nc3ccc(OC/C(=C/F)CN)cc3o2)ccc1=O
inactive: [1] 110% | [2] 93.8% | [3] 98.7% | [4] 99.3% | [5] 107% | [6] 102% | [7] 96.1% | [8] 97.1% | [9] 111%

COc1ccc(-c2nc3cc(Cl)c(Cl)cc3n2CC(=O)N=Nc2c(O)[nH]c3ccc(OC)cc23)cc1
inactive: [2] 49.2% | [3] 41.2% | [4] 52% | [6] 78.3% | [7] 66.5% | [8] 47.2% | [9] 87.9% | [10] 56.8%
active: [1] 5.81% | [5] -29.8%

CCOC(=O)c1c(Nc2ccccc2)nn2c(-c3cccs3)ccnc12
inactive: [1] 84.7% | [2] 59% | [3] 88.7% | [4] 81.3% | [6] 91.4% | [7] 84.1% | [8] 84.1% | [9] 108% | [10] 91.6%
active: [5] -6.08%

C=CC(=O)N1CC=C(c2cc3c(N[C@H](C)c4ccccc4)ncnc3[nH]2)CC1
active: [5] -27.6%
inactive: [1] 40.3% | [2] 84.2% | [3] 104% | [4] 47.8% | [6] 63.4% | [7] 79% | [8] 60.1% | [9] 102% | [10] 100%

COc1cccc2c1CN(C(=O)c1ccc(O)c(C(=O)N3Cc4ccc(OCCC[P+](c5ccccc5)(c5ccccc5)c5ccccc5)cc4C3)c1)C2
inactive: [1] 89.1% | [2] 22.6% | [3] 70.8% | [4] 86.9% | [5] 104% | [6] 80.5% | [7] 76.3% | [8] 64.4% | [9] 44.8% | [10] 89.3%
